Active and inactive are the calls of the source. No stated cut-off is given here; in the data, active means IC50 below about 40 µM; inactive means the rest.
Test: HTRF spectral interference by compounds, SAR follow-up, artefact control, biochemical, fluorescence ratio (AID 2496)
Details: HTRF spectral interference counter-screen

| SMILES | IC50 |
| --- | --- |
| CCOC(=O)c1sc2nc(-c3ccco3)c3c(c2c1N)CC(C)(C)OC3 | > 50 µM (inactive) |
| Nc1ccc(-c2nc3c(Cl)c(N)ccc3[nH]2)cc1 | 5.59 µM (active) |
| CN(CCC#N)C(=O)COC(=O)c1c2c(nc3ccccc13)/C(=C/c1ccco1)CC2 | 8.9 µM (active) |
| CNc1nc(-c2ccccc2)[n+](-c2ccc(C)cc2)s1 | > 50 µM (inactive) |
| CCN(CC)CCNC(=O)c1cc(-c2ccco2)nc2ccccc12 | 19.8 µM (active) |
| O=C(NC1CCCC1)c1ccc2nc(-c3ccco3)c(-c3ccco3)nc2c1 | > 50 µM (inactive) |
| O=C(NN=Cc1ccc(F)cc1)c1cc(-c2ccco2)nc2ccccc12 | > 50 µM (inactive) |
| CCN(CC)C(=O)COC(=O)c1cc(-c2ccco2)nc2ccccc12 | 16.4 µM (active) |
| O=C(Nc1ccc2nc(-c3ccco3)c(-c3ccco3)nc2c1)N1CCOCC1 | 7.32 µM (active) |
| Cc1ccc(/C=C/C(=O)NCc2ccc(S(N)(=O)=O)cc2)o1 | > 50 µM (inactive) |
| CC(/C=C/c1ccco1)=NNC(=O)c1cc(C)[nH]n1 | > 50 µM (inactive) |
| O=C(CSc1ccc(Cl)cc1)Nc1cccc(-c2nc3ccccc3[nH]2)c1 | 12.8 µM (active) |
| Nc1c(C(=O)NC2CC2)sc2nc3c(c(-c4ccco4)c12)CC/C3=C/c1ccco1 | 2.98 µM (active) |
| Cc1ccc(/C=C/C(=O)N2CCN(c3ncccn3)CC2)o1 | > 50 µM (inactive) |
| Nc1ncnc2oc(-c3ccco3)c(-c3ccco3)c12 | > 50 µM (inactive) |

— PubChem BioAssay AID2496 (Sanford-Burnham Center for Chemical Genomics, 2010)
